Where “and” joins values, the source holds several entries; their conditions need not be identical. Identical values can stand only once. Inconclusive results are not listed. Where a structure was tested more than once in an assay, its records may differ in their call. Calls of active or inactive are those of the source. Calls come from the whole dose curve; as a rule, active = well fitted cell-killing curve with a large enough effect in the repeat runs; inconclusive = weak or mixed curves, or effect the other way; inactive = flat fitted curve, though single readings scatter.
% is set by controls: 0 for no effect and ±100 for the full control effect; potency is the fitted concentration of half-maximal effect.

The assay is described as follows: qHTS assay to identify small molecule that activate the aryl hydrocarbon receptor (AhR) signaling pathway - cell viability counter screen (AID 743086).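 For viability change, negative = cytotoxic: HepG2 liver cells carrying the AhR DRE luciferase reporter.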 Note: nearly all actives have a fitted effect of over 45% in size. The following applies: HepG2-AhR-luc viability, CellTiter-Fluor, 24 h; series mostly up to 70.3 µM; viability change, negative = cytotoxic: at the top concentration. An excerpt: U.S. Tox21 Program National Center for Advancing Translational Sciences [NCATS] NIH Chemical Genomics Center [NCGC] U.S. Environmental Protection Agency [EPA] National Institutes of Environmental Health Sciences [NIEHS] National Toxicology Program [NTP] U.S. Food and Drug Administration [FDA] Tox21 Assay overview: The Aryl hydrocarbon Receptor (AhR), a member of the family of basic helix-loop-helix transcription factors, is crucial to adaptive responses to environmental changes. AhR mediates cellular responses to environmental pollutants such as aromatic hydrocarbons through induction of phase I and II enzymes but also interacts with other nuclear receptor signaling pathways A cell based HepG2-AhR-luc assay (HG2L7.5c1 cell line, developed by Dr. Michael S. Denison, University of California at Davis) was used to assess the activation of AhR. HepG2 (human hepatocellular carcinoma) cells were stably transfected with an Ah receptor-responsive firefly luciferase reporter gene plasmid containing 20 dioxin responsive elements and luciferase reporter gene. Increased luciferase activity can be used to identify the compounds that induce AhR activation. The cytotoxicity of the compounds screened against the HepG2-AhR-luc cell line was tested in parallel by measuring the cell viability using CellTiter-Fluor assay in the same wells.
Tox21 Assay Protocol Summary: 4000 cells in 5 uL/well were dispensed into white wall/solid bottom 1536-well plates using a Multidrop Combi (Thermo Fisher Scientific Inc., Waltham, MA) dispenser. After the assay plates were incubated at 37C for 5 h, 23 nL of compound or DMSO vehicle was transferred to the assay plates by a pintool station (Kalypsys, San Diego, CA). The plates were incubated at 37C for 24 hr. For cell viability measurement, 1 ul/well of CellTiter-Fluor reagent (Promega, Madison, WI) was added into the assay plates using a Flying Reagent Dispenser (FRD) (Aurora Discovery, CA),and then the assay plates were incubated at 37C for 30 min. The fluorescence intensity in the plates was measured using a ViewLux plate reader (PerkinElmer, Shelton, CT), followed by the addition of 4 uL of ONE-Glo Luciferase Assay reagent (Promega) using an FRD (Aurora Discovery). After the assay plates were incubated at room temperature for 30 min, luminescence intensity was measured using a ViewLux plate reader (Perkin Elmer).
On to `CCNCC(O)c1cccc(O)c1` (stereo not given), for which the “viability change, negative = cytotoxic” value is -0.458% [at 32.5 µM] (inactive).

As to `C/C(=C\c1csc(C)n1)[C@@H]1C[C@@H]2O[C@]2(C)CCC[C@H](C)[C@H](O)[C@@H](C)C(=O)C(C)(C)[C@@H](O)CC(=O)O1`, the “viability change, negative = cytotoxic” value was -12.1% (inactive).

In the case of `C[C@@H](N)C(=O)c1ccccc1`, the “viability change, negative = cytotoxic” value is 17.9% [at 95 µM] (inactive).

On to `C[C@@H]1[C@H](O)[C@@H](C)/C=C/C=C/CC/C=C/C=C/C=C/C=C/[C@H](O[C@H]2O[C@@H](C)[C@H](O)[C@@H](N)[C@H]2O)CC2O[C@](O)(C[C@@H](O)[C@H](O)CC[C@@H](O)C[C@@H](O)C[C@@H](O)CC(=O)O[C@H]1C)C[C@H](O)[C@H]2C(=O)O`, for which the “viability change, negative = cytotoxic” value is 1.65% (inactive).

As to `CC[N+](C)(CC)CCOC(=O)C(O)(c1ccccc1)c1ccccc1`, the “viability change, negative = cytotoxic” value is 1.61% (inactive).

For `CCCCCCC(=O)O[C@H]1CC[C@H]2[C@@H]3CC[C@H]4CC(=O)C=C(C)[C@]4(C)[C@H]3CC[C@]12C`, the “viability change, negative = cytotoxic” value was -2.39% (inactive).

Regarding `Nc1ccc([N+](=O)[O-])cc1`, the Potency is 40.9 µM (active).

`C=CC[C@]1(O)CC[C@H]2[C@@H]3CCC4=CCCC[C@@H]4[C@H]3CC[C@@]21C`: the “viability change, negative = cytotoxic” value was -0.622% (inactive).

`Oc1ccc2c3c1O[C@H]1[C@@H](O)CC[C@@]4(O)[C@@H](C2)N(CC2CCC2)CC[C@]314`: the “viability change, negative = cytotoxic” value was 1.09% (inactive).

Take `OC(c1ccccc1)(c1ccccc1)C1CN2CCC1CC2` (stereo not given): the “viability change, negative = cytotoxic” value was -13.4% (inactive).

As to `C[N+]1(C)CCCCC1COC(=O)C(O)(c1ccccc1)c1ccccc1` (stereo not given), the “viability change, negative = cytotoxic” value was -1.47% (inactive).

`C/C=C(\CC)C(=O)NC(N)=O`: the “viability change, negative = cytotoxic” value is 10.2% (inactive).

With `CN[C@@H](C)Cc1ccccc1`, the “viability change, negative = cytotoxic” value is -4.28% (inactive).

For `S=C(S)N1CCNCC1`, the “viability change, negative = cytotoxic” value is 12.2% (inactive).

With `CN[C@@]1(c2ccccc2Cl)CCCCC1=O`, the “viability change, negative = cytotoxic” value is 1.99% (inactive).

Take `O=C(Nc1ccccc1-c1ccc(Cl)cc1)c1cccnc1Cl`: the “viability change, negative = cytotoxic” value is 4.59% [at 95 µM] (inactive).

Take `O=P1(N(CCCl)CCCl)NC(OO)CCO1` (stereo not given): the “viability change, negative = cytotoxic” value is -2.29% (inactive).

Regarding `CNC1(c2ccccc2Cl)CCCCC1=O` (stereo not given), the Potency entry was “inactive”.

Take `C[C@]12CC[C@H]3[C@@H](CCC4=C(O)C(=O)CC[C@@H]43)[C@@H]1CC[C@@H]2OC(=O)CCC1CCCC1`: the “viability change, negative = cytotoxic” value was 10.9% (inactive).

Turning to `CC(Cc1ccccc1)NC=O` (stereo not given), the “viability change, negative = cytotoxic” value is 5.12% (inactive).

As for `Oc1cccc[c]1[Hg][Cl]`, the Potency is 16.8 µM (active).

`CCON=O`: the “viability change, negative = cytotoxic” value was -0.694% (inactive).

Consider `C=C[C@H]1CN2CC[C@H]1C[C@H]2[C@H](OC(=O)OCC)c1ccnc2ccc(OC)cc12`, for which the “viability change, negative = cytotoxic” value is -2.98% (inactive).

In the case of `NC1=NC(=O)N2CC12` (stereo not given), the “viability change, negative = cytotoxic” value was -1.81% (inactive).

In the case of `CN(C)[C@H](Cc1ccccc1)c1ccccc1`, the “viability change, negative = cytotoxic” value was 9.16% (inactive).

In the case of `C[C@]12CC[C@@H]3c4ccc(OC(=O)N(CCCl)CCCl)cc4CC[C@H]3[C@@H]1CC[C@@H]2OP(=O)(O)O`, the “viability change, negative = cytotoxic” value is -3.99% (inactive).

As to `C[C@]12CC[C@H]3[C@@H](CCC4=C(Cl)C(=O)CC[C@@]43C)[C@@H]1CC[C@@H]2O`, the “viability change, negative = cytotoxic” value is -4.06% (inactive).

Consider `COc1ccc2c3c1O[C@H]1[C@@H](O)C=C[C@H]4[C@@H](C2)NCC[C@@]341`, for which the Potency entry was “inactive”.

Regarding `c1ccccc1`, the “viability change, negative = cytotoxic” value was -0.956% (inactive).

With `O=C(O)/C=C/C(=O)O`, the Potency result was “inactive”.

Consider `Cc1ccccc1-n1c(C)nc2ccccc2c1=O`, for which the Potency result was “inactive and 24.1 µM (active)”.

Take `O=S(=O)(O)c1cc(O)ccc1O`: the Potency entry was “inactive”.

As for `C1CN(P2(N3CC3)=NP(N3CC3)(N3CC3)=NP(N3CC3)(N3CC3)=N2)CCO1` (stereo not given), the “viability change, negative = cytotoxic” value is 21.1% (inactive).

Turning to `CC(=O)Oc1ccc2c3c1O[C@H]1[C@@H](OC(C)=O)C=C[C@H]4[C@@H](C2)N(C)CC[C@@]341`, the Potency entry is “inactive”.

Take `C=C[C@H]1CN2CC[C@H]1C[C@@H]2[C@@H](O)c1ccnc2ccccc12`: the “viability change, negative = cytotoxic” value was 1.24% (inactive).

For the compound `Cc1ccc(N(SC(F)(Cl)Cl)S(=O)(=O)N(C)C)cc1`, the Potency is 48.6 µM (active).

On to `C[N+]1(C)[C@@H]2CC[C@H]1CC(OC(=O)c1c[nH]c3ccccc13)C2` (stereo not given in full), for which the “viability change, negative = cytotoxic” value was 12% (inactive).

For the compound `[S]=[Sb](=[S])[S][Sb](=[S])=[S]`, the “viability change, negative = cytotoxic” value was 7.27% (inactive).

In the case of `CCCCC[C@@H](O)C1C(=O)OC(C)[C@H](O)/C=C/C=C/C=C/C=C/C=C(\C)C(O)C(O)C(O)C[C@H](O)C[C@H](O)C[C@H](O)C[C@H](O)C[C@@H]1O` (stereo not given in full), the Potency entry is “inactive”.

Take `COc1ccc(OC)c([C@@H](O)[C@H](C)N)c1`: the “viability change, negative = cytotoxic” value is -21% (inactive).

The values above are taken from PubChem BioAssay (Tox21).
